# In PubChem BioAssay AID2685 (National Center for Advancing Translational Sciences (NCATS), 2010):
# The campaign covered roughly 320,000 compounds. About 2,100 (0.66%) were called active. Another 53% or so got no clear call; they are omitted. Calls follow the shape of the dose curve; as a rule, active = well fitted inhibition curve with a large enough effect in the signal ratio, with a control signal flat (not every such curve was filed as active); inconclusive = small, poorly fitted or top-dose-only effect, or effect the other way, or a change in a side signal; inactive = flat fitted curve, though single readings scatter; the % refers to the signal ratio. Shown is part of a subset that was picked to be rich in actives.
# Assay: qHTS Assay for Lipid Storage Modulators in Drosophila S3 Cells;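 as to cell number change: cells counted by Cell Tracker Red CMTPX staining in the red channel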; as to lipid storage change, negative = inhibition: % is scaled to controls: 0 for no effect and ±100 for the full control effect
# Conditions: BODIPY lipid droplet fluorescence, 18-24 h, cells fed with added oleic acid; cell number change: measured here: cell count max response; series mostly up to 46.1 µM; lipid storage change, negative = inhibition: at the top concentration
# Outline: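 Drosophila S3 cells got compounds at several concentrations plus oleic acid (400 uM solution). Laser-scanning cytometry with 488 nm excitation read lipid droplets at 500-530 nm and cells at 575-640 nm. Percent activity was relative to 20 uM Triacsin C.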
# Potency is read from the fitted curve at half-maximal effect.
Compound,"lipid storage change, negative = inhibition",cell number change,Potency,outcome
CC(=O)/C=C\c1ccccc1OC(=O)c1cc2ccccc2oc1=O,-11.6% (inactive),-9.71%,–,–
CCN1CCN(S(=O)(=O)c2ccc(Cl)c(C(=O)N(C)Cc3ccco3)c2)CC1,14.4% (inactive),2.03%,–,–
O=C(CSc1nc2ccccc2o1)Nc1nncs1,–,24.7%,16.4 µM (active),–
CNC(=O)c1ncoc1-c1ccc(Cl)cc1,–,12.8%,–,inactive
Cn1cnnc1Sc1nc2c(c(=O)n(C)c(=O)n2C)n1Cc1ccccc1Cl,3.49% (inactive),16.5%,–,–
COc1ccc2c(c1)C(C)=CC(C)(C)N2C(=O)C(C)N1C(=O)c2ccccc2C1=O (stereo unspecified),5.97% (inactive),1.95%,–,–
CCC(=O)NC1(C(F)(F)F)C(=O)Nc2c1c(=O)n(C)c(=O)n2C (stereo unspecified),–,7.51%,–,inactive
O=C(NC1CCOC1)c1ccc(OC2CCN(CCc3ccccc3)CC2)cc1 (stereo unspecified),-5.98% (inactive),-24%,–,–
CCN(CC)C(=O)c1sc2nc(-c3cccs3)cc(-c3ccc(Cl)cc3)c2c1N,–,23.2%,20.6 µM (active),–
COCC(=O)N1CCN(c2cccc(Cl)c2)CC1,11.4% (inactive),-20.3%,–,–
COc1cccc(C2=NOC(C(=O)Nc3cccnc3Cl)C2)c1 (stereo unspecified),5.17% (inactive),3.11%,–,–
Cc1cc(NC(=O)COC(=O)CCC(=O)c2ccc(F)cc2)no1,-10.1% (inactive),5.31%,–,–
CCOC(=O)COc1nc2c(c(-c3ccco3)c1C#N)CCc1ccccc1-2,2.63% (inactive),3.1%,–,–
CN(Cc1ccco1)c1ncnc2ccc(-c3ccc4c(c3)OCCO4)cc12,25% (inactive),–,–,–
Fc1ccccc1C(c1nnnn1C1CCCC1)N1CCN(Cc2ccccc2)CC1 (stereo unspecified),-1.04% (inactive),-15.7%,–,–
CCOC(=O)C1=C(C)N=c2s/c(=C/c3ccc(OCC(=O)O)cc3)c(=O)n2C1c1ccc(OC)cc1OC (stereo unspecified),–,-12.6%,11.6 µM (active),–
COC(=O)[C@@H]1C2CCC(C(=O)Nc3ccccc3)(CC2)[C@@H]1C(=O)OC,–,–,–,inactive
CCC(=O)Nc1ccc(/C=C(\C(C)=O)C(=O)c2ccccc2)cc1,-21.8% (inactive),-16.8%,–,–
Cc1nc2ccc(NS(=O)(=O)c3ccccc3F)cc2s1,12.6% (inactive),3.06%,–,–
Cc1ncoc1C(=O)Nc1ncc([N+](=O)[O-])s1,-4.91% (inactive),-6.04%,–,–
CCOC(=O)CNC(=O)CSc1nc(Cc2ccccc2)nc2ccccc12,–,-15.2%,7.31 µM (active),–
CCOC(=O)c1ccc(NC(=O)CSc2nnc(-c3ccncc3)n2C)cc1,21.9% (inactive),3.98%,–,–
COc1ccc(-c2csc3ncnc(N4CCN(S(=O)(=O)c5ccc(Cl)s5)CC4)c23)cc1,–,–,–,inactive

Compound,"lipid storage change, negative = inhibition",cell number change,Potency,outcome
Cc1ccc(/C=C2\Oc3cc(OC(=O)N4CCOCC4)ccc3C2=O)cc1,2.13% (inactive),0.311%,–,–
Oc1ccc(N=Nc2ccc3ccccc3c2)cc1,-12.4% (inactive),-16.8%,–,–
COc1cnc(-c2ccccn2)nc1Oc1c(C)cccc1C,–,–,–,inactive
O=C(NCc1ccccn1)c1ccc2c(=O)n3nc(Nc4ccccc4)sc3nc2c1,–,–,4.11 µM (active),–
Cn1cc(Cl)c(C(=O)Nc2nc3ccc([N+](=O)[O-])cc3s2)n1,16.6% (inactive),-2.18%,–,–
COc1ccccc1C1=Nn2c(COc3ccccc3)nnc2SC1,8.35% (inactive),23.6%,–,–
COc1ccc(/C=C2\N=C(c3ccccc3)N(c3ccc(C(=O)O)cc3)C2=O)cc1OC,-5.74% (inactive),–,–,–
Cc1cccc(NC(=O)CSc2nc3ccccc3o2)c1,–,–,–,inactive
O=C(c1ccc(Cl)cc1)N1CCN(c2ccc(F)cc2)CC1,8.11% (inactive),-2.3%,–,–
CCc1nc(SCC(=O)NCc2ccco2)c2c(=O)n(C)c(=O)n(C)c2n1,–,–,–,inactive
COc1ccc(C2C(C(=O)NCc3cccnc3)c3ccccc3C(=O)N2C)cc1OC (stereo unspecified),–,-17.1%,2.59 µM (active),–
CC1(C)C2CC[C@]1(C)C(=O)N(CCCCN1CCN(c3ccccn3)CC1)C2=O,–,15.1%,–,inactive
CCOC(=O)c1nc2sc(C)c(C)c2c(=O)[nH]1,5.14% (inactive),-3.45%,–,–
COc1cccc(NC(=O)c2ccn(C)n2)c1,-6.25% (inactive),-7.57%,–,–
CCc1nn(CCCC(=O)N2CCC(C)CC2)c(=O)c2cc3occc3n12,–,–,4.11 µM (active),–
CN(CC(O)COc1ccc2ccccc2c1)C1CCCCC1 (stereo unspecified),–,-0.529%,–,inactive
Cc1c(C(=O)O/N=C(\N)c2ccccn2)cccc1[N+](=O)[O-],7.81% (inactive),7.58%,–,–
c1cnc(N2CCN(c3ccc4ccccc4n3)CC2)nc1,–,23.8%,0.651 µM (active),–
CN1CCN(NC(=O)c2cc(-c3ccccn3)nc3ccccc23)CC1,6.1% (inactive),28.4%,–,–
Cc1c(Cc2ccccc2)c(=O)oc2cc(OCC(=O)N3CCC(C(N)=O)CC3)ccc12,-27.3% (inactive),23.5%,–,–
COC(=O)c1[nH]c(C)c(/C(O)=C2\C(=O)C(=O)N(CCN(C)C)C2c2cccc(OC)c2OC)c1C (stereo unspecified),5.22% (inactive),-3.7%,–,–
CCN(CC)C(=O)Cn1cc(S(=O)(=O)Cc2cccc([N+](=O)[O-])c2)c2ccccc21,1.45% (inactive),0.298%,–,–
